Where “and” joins values, the source holds several entries; their conditions need not be identical. Identical values can stand only once. Results filed as inconclusive are left out. A structure can be active in one record and inactive in another. Calls of active or inactive are those of the source. The calls were made as follows, unless noted: active = hit-call score of the fitted dose curve at least 0.9, where 1 is the maximum; inconclusive = response in the unintended direction; inactive = score below 0.9.
Columns and labels:
[1] = molecular target: Peroxisome proliferator-activated receptor gamma (Homo sapiens) (UniProt P37231); experiment: ATG_hPPARg_XSP2: Attagene TRANS-FACTORIAL Multi-Species (XSP2) HepG2 Assay for human Peroxisome Proliferator-activated Receptor gamma (PPARg) (AID 2283829);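 also: actives raise reporter mRNA above DMSO so AC50 reflects PPARg activation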
Method in brief: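 HepG2 cells transiently transfected with multiplexed GAL4-UAS reporter units for chimeric NR-Gal4 receptors, dosed 24 h. Reporter mRNA quantified by RT-PCR, 6-FAM labeling, HpaI digestion and capillary electrophoresis; gain-of-signal fitted against DMSO baseline.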

[2] = molecular target: mouse Peroxisome Proliferator-activated Receptor gamma (PPARg), Pparg (gene 19016) (UniProt P37238); experiment: ATG_mPPARg_XSP2: Attagene TRANS-FACTORIAL Multi-Species (XSP2) HepG2 Assay for mouse Peroxisome Proliferator-activated Receptor gamma (PPARg) (AID 2283830);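 also: hits are gains in reporter mRNA above DMSO so AC50 marks activation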
Protocol: (§1) ATG_XSP2_multi-species_TRANS is a cell-based, multiplexed assay created by modifying the existing Attagene TRANS-FACTORIAL system to include a panel of nuclear receptors from some or all the following species: human (Homo sapiens), mouse (Mus musculus), frog (Xenopus laevis), zebrafish (Danio rerio), chicken (Gallus gallus), and turtle (Chrysemys picta). The […] format uses HepG2, a human liver cell line, with measurements taken at 24 hours after chemical dosing in a 24-well plate. Xsp2 included 3 nM 6-alpha-fluorotestosterone and 1.5 nM norgestrel to stimulate the androgen receptor.ATG_mPPARg_XSP2 is one of 29 assay components measured or calculated from the ATG_XSP2_multi-species_TRANS assay. It is designed to make measurements of mRNA induction, a form of inducible reporter, as detected with fluorescence intensity signals by Reverse transcription polymerase chain reaction (RT-PCR) and Capillary electrophoresis technology.The assay endpoint ATG_mPPARg_XSP2 was analyzed in the positive analysis fitting direction relative to DMSO as the negative control and baseline of activity. Using a type of inducible reporter, measures of mRNA for gain-of-signal activity can be used to understand the reporter gene at the transcription factor-level as they relate to the gene PPARg. Furthermore, this assay endpoint can be referred to as a primary readout, because this assay has produced multiple assay endpoints where this one serves a reporter gene function. To generalize the intended target to other relatable targets, this assay endpoint is annotated to the nuclear receptor intended target family, where the subfamily is non-steroidal.
(§2) Human liver HepG2 cells are transiently transfected with multiple reporter transcription units (MRTUs) in 6-well plates using FuGene 6 reagent (Roche; 3 ml FuGene/1 mg DNA). The MRTU constructs are regulated by a cis-regulating element (promoter). […] A major difference between the CIS and TRANS system is that in CIS activities of endogenous TFs are measured, whereas the TRANS assay evaluates changes in activities of exogenous, chimeric NR-Gal4 proteins. […] At the end of 24 hour incubation, total RNA was isolated using TriZol reagent (Invitrogen). The isolated RNA is then reverse-transcribed using oligo(dT) primer and Mo-MLV reverse transcriptase (Invitrogen) with DNAse I (Ambion) treatment for 30 min. […] The fragments were purified using Qiaquick PCR columns (Qiagen), analyzed on an ABI 3130xL genetic analyzer (Applied Biosystems) with peak positions identified by using a set of X-rhodamine (ROX)-labeled MapMarker1000 molecular weight standards (BioVentures). […]

[3] = molecular target: Nuclear receptor subfamily 1 group I member 2 (Mus musculus) (UniProt O54915); experiment: ATG_mPXR_XSP2: Attagene TRANS-FACTORIAL Multi-Species (XSP1) HepG2 Assay for mouse Pregnane X Receptor (PXR) (AID 2283831)
Method in brief: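 HepG2 cells transiently transfected with GAL4-UAS reporter units expressing chimeric NR-GAL4 proteins; reporter mRNA measured 24 h after dosing by RT-PCR with 6-FAM labelling and capillary electrophoresis, gain of signal relative to DMSO.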

[4] = molecular target: zebrafish Thyroid Hormone Receptor alpha (TRa), thraa (gene 30670) (UniProt Q98867); experiment: ATG_zfTRa_XSP2: Attagene TRANS-FACTORIAL Multi-Species (XSP1) HepG2 Assay for zebrafish Thyroid Hormone Receptor alpha (TRa) (AID 2283832);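 also: actives raise zebrafish TRa-Gal4 reporter transcript above DMSO baseline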
Method in brief: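 HepG2 transiently transfected with GAL4-UAS reporter units and chimeric zebrafish TRa-Gal4; reporter mRNA quantified after 24 h dosing by RT-PCR, HpaI digestion and capillary electrophoresis fluorescence. Gain of signal vs DMSO; XSP2 medium contains 3 nM 6-alpha-fluorotestosterone, 1.5 nM norgestrel.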

[5] = test system: zebrafish Peroxisome Proliferator-activated Receptor gamma (PPARg), gene 557037; experiment: ATG_zfPPARg_XSP2: Attagene TRANS-FACTORIAL Multi-Species (XSP2) HepG2 Assay for zebrafish Peroxisome Proliferator-activated Receptor gamma (PPARg) (AID 2283833);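 also: reporter mRNA from a zebrafish PPARg GAL4 chimera measured by RT-PCR and capillary electrophoresis; actives increase reporter signal over DMSO so AC50 reflects activation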
Protocol: as §1, with “receptor.ATG_zfPPARg_XSP2” for “receptor.ATG_mPPARg_XSP2”, “ATG_zfPPARg_XSP2” for “ATG_mPPARg_XSP2”, “Using a type of inducible reporter, measures of mRNA for gain-of-signal activity can be used to understand the reporter gene at the transcription factor-level as they relate to the gene PPARg.” left out, “To generalize the intended target to other relatable targets, this assay endpoint is annotated to the nuclear receptor intended target family, where the subfamily is non-steroidal.” left out
Human liver HepG2 cells are transiently transfected with multiple reporter transcription units (MRTUs) in 6-well plates using FuGene 6 reagent (Roche; 3 ml FuGene/1 mg DNA). […] A major difference between the CIS and TRANS system is that in CIS activities of endogenous TFs are measured, whereas the TRANS assay evaluates changes in activities of exogenous, chimeric NR-Gal4 proteins. […] The fragments were purified using Qiaquick PCR columns (Qiagen), analyzed on an ABI 3130xL genetic analyzer (Applied Biosystems) with peak positions identified by using a set of X-rhodamine (ROX)-labeled MapMarker1000 molecular weight standards (BioVentures). […]

[6] = test system: turtle Thyroid Hormone Receptor, alpha (TRa), gene 101949057; experiment: ATG_trTRa_XSP2: Attagene TRANS-FACTORIAL Multi-Species (XSP1) HepG2 Assay for turtle Thyroid Hormone Receptor, alpha (TRa) (AID 2283834);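 also: hits raise reporter mRNA over the DMSO baseline so AC50 marks activators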
Method in brief: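 HepG2 cells transiently transfected with multiplexed GAL4-UAS reporter units expressing chimeric NR-Gal4 proteins were dosed for 24 hours. Reporter mRNA was quantified by RT-PCR with 6-FAM labelling and capillary electrophoresis, gain of signal scored against DMSO.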

[7] = ATG_M_61_XSP2: Attagene TRANS-FACTORIAL Multi-Species (XSP2) HepG2 Assay for M61 Transcription Factor (Internal Marker) (AID 2283835; active = hit-call score of the fitted dose curve at least 0.9, where 1 is the maximum; inactive = score below 0.9;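 also: active means a rise in signal above the DMSO baseline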)
Method in brief: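 HepG2 cells transiently transfected with multiple GAL4-UAS reporter units; reporter mRNA measured 24 h after dosing by RT-PCR, fluorescent labelling and capillary electrophoresis. Medium contained 3 nM 6-alpha-fluorotestosterone and 1.5 nM norgestrel; internal marker, DMSO baseline.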

[8] = molecular target: zebrafish Thyroid Hormone Receptor beta (TRb), thrb (gene 30607) (UniProt Q9PVE4); experiment: ATG_zfTRb_XSP2: Attagene TRANS-FACTORIAL Multi-Species (XSP1) HepG2 Assay for zebrafish Thyroid Hormone Receptor beta (TRb) (AID 2283836)
Protocol: as §1, with “receptor.ATG_zfTRb_XSP2” for “receptor.ATG_mPPARg_XSP2”, “ATG_zfTRb_XSP2” for “ATG_mPPARg_XSP2”, “TR.” for “PPARg.”
as §2

[9] = molecular target: human Thyroid hormone Receptor alpha (TRa), THRA (gene 7067) (UniProt P10827); experiment: ATG_hTRa_XSP2: Attagene TRANS-FACTORIAL Multi-Species (XSP2) HepG2 Assay for human Thyroid hormone Receptor alpha (TRa) (AID 2283838)
Method in brief: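 HepG2 cells were transiently transfected with GAL4-UAS reporter units for chimeric human TRa-Gal4 and dosed for 24 hours, with 3 nM 6-alpha-fluorotestosterone and 1.5 nM norgestrel present. Reporter mRNA was quantified by RT-PCR, FAM labelling and capillary electrophoresis, with gain of signal fitted versus DMSO.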

[10] = ATG_XTT_Cytotoxicity_XSP2: Cytotoxicity Assessment in the Attagene TRANS-FACTORIAL Multi-Species (XSP2) HepG2 Assay (AID 2283837)
Method in brief: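 HepG2 cells, transiently transfected with multiple reporter constructs, exposed to chemical for 24 h. Cell number assessed with XTT fluorescence read-out; loss of signal fitted relative to DMSO.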

Measured: AC50

Sequence of zebrafish Thyroid Hormone Receptor beta (TRb), thrb (gene 30607) (Q9PVE4 whole entry, looked up): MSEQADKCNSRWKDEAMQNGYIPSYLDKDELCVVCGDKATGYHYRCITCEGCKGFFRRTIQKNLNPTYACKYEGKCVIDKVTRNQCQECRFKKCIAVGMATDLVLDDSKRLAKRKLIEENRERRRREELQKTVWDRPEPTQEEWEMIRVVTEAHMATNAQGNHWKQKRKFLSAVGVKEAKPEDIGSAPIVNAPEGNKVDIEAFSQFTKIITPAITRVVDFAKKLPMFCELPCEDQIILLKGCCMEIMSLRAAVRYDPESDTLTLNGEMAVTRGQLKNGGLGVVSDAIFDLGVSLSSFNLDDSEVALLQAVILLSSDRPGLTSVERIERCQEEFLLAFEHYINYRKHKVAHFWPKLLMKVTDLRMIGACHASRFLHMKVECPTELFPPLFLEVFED
Sequence of Nuclear receptor subfamily 1 group I member 2 (Mus musculus) (O54915 whole entry, looked up, the tested form may be a part): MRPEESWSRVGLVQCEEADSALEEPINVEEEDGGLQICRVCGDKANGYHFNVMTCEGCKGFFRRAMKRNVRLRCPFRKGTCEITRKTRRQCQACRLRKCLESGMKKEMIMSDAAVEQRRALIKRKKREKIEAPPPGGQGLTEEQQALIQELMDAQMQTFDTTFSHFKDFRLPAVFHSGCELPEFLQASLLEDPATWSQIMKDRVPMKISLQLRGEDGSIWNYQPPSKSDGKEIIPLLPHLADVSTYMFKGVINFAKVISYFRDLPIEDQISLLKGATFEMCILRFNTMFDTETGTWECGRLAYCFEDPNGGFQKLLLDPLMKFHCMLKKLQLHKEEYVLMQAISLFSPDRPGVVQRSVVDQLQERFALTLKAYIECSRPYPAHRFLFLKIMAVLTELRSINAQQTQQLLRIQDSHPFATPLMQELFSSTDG
Sequence of mouse Peroxisome Proliferator-activated Receptor gamma (PPARg), Pparg (gene 19016) (P37238 whole entry, looked up): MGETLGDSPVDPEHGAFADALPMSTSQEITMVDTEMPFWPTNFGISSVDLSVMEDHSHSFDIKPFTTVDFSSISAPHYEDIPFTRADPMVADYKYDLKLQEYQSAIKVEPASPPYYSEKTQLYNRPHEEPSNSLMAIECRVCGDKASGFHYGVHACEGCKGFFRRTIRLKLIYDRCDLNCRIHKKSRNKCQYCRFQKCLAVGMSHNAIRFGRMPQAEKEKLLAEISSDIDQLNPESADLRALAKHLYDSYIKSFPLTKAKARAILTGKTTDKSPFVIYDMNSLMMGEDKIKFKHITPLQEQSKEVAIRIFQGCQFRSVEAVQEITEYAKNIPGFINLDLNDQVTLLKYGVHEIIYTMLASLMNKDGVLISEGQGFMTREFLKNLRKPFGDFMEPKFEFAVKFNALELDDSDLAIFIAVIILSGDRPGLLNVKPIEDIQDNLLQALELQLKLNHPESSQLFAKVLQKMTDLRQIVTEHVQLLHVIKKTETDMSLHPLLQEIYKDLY
Sequence of Peroxisome proliferator-activated receptor gamma (Homo sapiens) (P37231 whole entry, looked up, the tested form may be a part): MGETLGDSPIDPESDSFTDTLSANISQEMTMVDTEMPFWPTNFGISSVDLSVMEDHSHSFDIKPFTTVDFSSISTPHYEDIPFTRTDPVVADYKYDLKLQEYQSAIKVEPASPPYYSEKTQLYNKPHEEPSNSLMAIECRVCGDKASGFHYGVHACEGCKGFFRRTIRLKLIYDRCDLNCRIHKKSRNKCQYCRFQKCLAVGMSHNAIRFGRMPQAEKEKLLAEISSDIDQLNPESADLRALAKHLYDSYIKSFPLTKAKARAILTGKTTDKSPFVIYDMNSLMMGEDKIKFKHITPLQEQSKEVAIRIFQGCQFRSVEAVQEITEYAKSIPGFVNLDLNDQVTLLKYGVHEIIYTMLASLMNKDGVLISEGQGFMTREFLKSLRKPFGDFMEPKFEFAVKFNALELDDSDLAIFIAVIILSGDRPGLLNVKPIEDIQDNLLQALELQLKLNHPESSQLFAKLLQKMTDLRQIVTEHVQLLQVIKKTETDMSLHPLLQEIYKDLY
Sequence of human Thyroid hormone Receptor alpha (TRa), THRA (gene 7067) (P10827 whole entry, looked up, the tested form may be a part): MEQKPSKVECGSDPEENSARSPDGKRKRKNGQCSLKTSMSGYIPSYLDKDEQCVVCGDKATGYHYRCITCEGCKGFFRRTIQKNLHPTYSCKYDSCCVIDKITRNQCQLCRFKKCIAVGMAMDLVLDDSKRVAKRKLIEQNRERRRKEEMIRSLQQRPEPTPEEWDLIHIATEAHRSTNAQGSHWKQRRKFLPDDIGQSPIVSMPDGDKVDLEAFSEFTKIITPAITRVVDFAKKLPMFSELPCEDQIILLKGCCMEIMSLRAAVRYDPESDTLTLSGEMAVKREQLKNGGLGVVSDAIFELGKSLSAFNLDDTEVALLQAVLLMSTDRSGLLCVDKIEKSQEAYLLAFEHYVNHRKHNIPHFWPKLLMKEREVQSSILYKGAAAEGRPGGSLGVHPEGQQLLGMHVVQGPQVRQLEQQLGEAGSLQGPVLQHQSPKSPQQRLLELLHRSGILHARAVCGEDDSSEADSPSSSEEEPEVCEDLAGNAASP
Sequence of zebrafish Thyroid Hormone Receptor alpha (TRa), thraa (gene 30670) (Q98867 whole entry, looked up, the tested form may be a part): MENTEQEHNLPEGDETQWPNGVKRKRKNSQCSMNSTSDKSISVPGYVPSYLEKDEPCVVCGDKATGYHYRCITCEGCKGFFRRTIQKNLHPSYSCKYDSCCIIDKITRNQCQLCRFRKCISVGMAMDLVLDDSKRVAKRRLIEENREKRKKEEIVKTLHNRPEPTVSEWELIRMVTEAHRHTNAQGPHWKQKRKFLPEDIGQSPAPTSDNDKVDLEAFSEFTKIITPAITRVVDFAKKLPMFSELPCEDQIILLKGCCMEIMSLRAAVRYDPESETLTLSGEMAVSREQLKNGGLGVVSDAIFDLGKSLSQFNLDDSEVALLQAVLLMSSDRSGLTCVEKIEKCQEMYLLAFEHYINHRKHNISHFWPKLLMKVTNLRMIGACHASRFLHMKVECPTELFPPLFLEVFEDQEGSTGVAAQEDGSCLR

O=C(OCCOCCOCCOC(=O)c1ccccc1)c1ccccc1
active: [1] 46.3 µM | [2] 58.5 µM | [3] 22.8 µM
inactive: [1] | [2] | [4] | [5] | [6] | [7] | [8] | [9]

c1ccc(B(c2ccccc2)c2ccccc2)cc1
active: [1] 60.6 µM and 40.8 µM | [2] 65.6 µM and 45.9 µM | [3] 1.27 µM and 4.39 µM | [5] 100 µM
inactive: all other assays above

C#C[C@]1(O)CC[C@H]2[C@@H]3CCc4cc(OC)ccc4[C@H]3CC[C@@]21C
not listed: [2] | [5]
inactive: all other assays above

C(=C(c1ccccc1)c1ccccc1)c1ccccc1
not listed: [4] | [10]
inactive: all other assays above

Reference: PubChem BioAssay (EPA / NIEHS)
